Screening data from PubChem.
KCNQ2 inh: inhibitors of rat KCNQ2 potassium channel; hit rate 1.1% among 310,000; AID 2156; CHO-K1 KCNQ2, FluxOR thallium flux, 20 min; stronger effect = lower value; O88943; B-score at 10 µM;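 active = fluorescence ratio B-score at most minus 3 library SDs, with starting brightness B-score within 2 library SDs, cut at about -5.5 in these data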
KCNQ2 pot: potentiators of rat KCNQ2 potassium channel. CHO-K1 KCNQ2, FluxOR thallium flux fluorescence; stronger effect = higher value. O88943. AID 2239. B-score at 10 µM. hit rate 0.54% among 310,000;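 active = fluorescence ratio B-score at least 3 SD of library B-scores, with initial fluorescence B-score within 3 of them, cut at about 5.3 in these data; same plate scores as AID 2156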;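 also: B-score of peak minus minimum over baseline fluorescence ratio after K+ and Tl+ stimulus; positive B-score means potentiation of KCNQ2 with more thallium influx and brighter signal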
Numbers stand for hits; 0 = inactive; - = no result shown; ! = not active in a repeat. Only some compounds are listed: those with a hit (about 1.6% of all), similar ones and a draw of the others.

SMILES | KCNQ2 inh | KCNQ2 pot
Cc1cccc(-c2noc(CN(C(=O)C34CC5CC(CC(C5)C3)C4)C(C)C)n2)c1 | -5.7 | 0
CC(NC(=O)C12CC3(C)CC(C)(CC(C)(C3)C1)C2)C(=O)O (stereo not drawn) | 0 | 0
O=C(Nc1ccccc1)c1ccc(Br)c(S(=O)(=O)Nc2ccccn2)c1 | 0 | 0
CCOCc1cn(CC(=O)c2ccc(Cl)cc2)c(C)nc1=N | 0 | 0
Cc1ccc(C)c(Cn2nnc3c(=O)[nH]c(C4CCCN(S(=O)(=O)Cc5ccccc5)C4)nc32)c1 (stereo not drawn) | 0 | 0
CCCCCCCCCOC(=O)C(CC(=O)O)N1CCOCC1 (stereo not drawn) | 0 | -
O=C(Nc1ccc(Br)c(C(F)(F)F)c1)c1ccc(C(F)(F)F)cc1 | 0 | -
Cc1sc2ncn(-n3c(C)ccc3C)c(=O)c2c1C | -5.7 | 0
c1ccc(CCc2nn3c(C4COc5ccccc5O4)nnc3s2)cc1 (stereo not drawn) | -6.1 | 0
COc1ccc(-c2noc(CSc3nnc(Cc4ccccc4)n3-c3ccc(Cl)cc3)n2)cc1 | 0 | -
CCC(C)c1ccc(C(C)NC(=S)NCc2ccc(F)cc2)cc1 (stereo not drawn) | 0 | 0
CCn1c(C(=O)O)c(CC(=O)N(C)c2ccc(OC)cc2OC)c2ccccc21 | 0 | -
COc1cccc(CNC(=O)CN2C(=O)COc3ccc(S(=O)(=O)N4CCCCC4)cc32)c1 | 0 | 0
Cc1cc(C)c2c(N)c(C(=O)c3ccccc3)sc2n1 | 0 | -
CCOC(=O)c1c(NC(=S)Nc2ccc(C)cc2)sc2c1CCC2 | 0 | 0
Cc1cccc(COCC(Cc2ccccc2)N2CCN(C(=O)c3cccc(C)c3)CCC2=O)c1 (stereo not drawn) | -5.8 | 0
O/N=C/c1cn(-c2ccccc2)nc1-c1cccnc1 | 0 | -
COc1ccc(NC(=O)COC(=O)CC23CC4CC(CC(C4)C2)C3)c([N+](=O)[O-])c1 | -6.1 | 0
Cc1ccccc1NC(=O)c1c(C)nc(SCC(=O)OCc2ccccc2)c(C#N)c1-c1ccc(F)cc1 | -7 | 0
Cc1ccc(Nc2nc(CSc3nnnn3-c3ccccc3)cs2)cc1 | 0 | -
O=C(c1ccco1)N1CCN(C(=O)c2ccc(COc3ccc4c(c3)CCC4)o2)CC1 | 0 | -
COc1ccc(N(CC(=O)NCc2ccccc2OC)S(=O)(=O)c2ccc(C)cc2)cc1Cl | 0 | 0
COc1cccc(NC(=O)NCCCCc2ccccc2)c1 | 0 | 0
CCCCC(=O)Nc1ccc(C(N)=O)cc1 | 0 | 0
O=C(COc1ccc(Cl)cc1)NC1CCSC1=O (stereo not drawn) | 0 | -
SMILES | KCNQ2 inh | KCNQ2 pot
CC(=O)N1CCN(C2=NC(=O)/C(=C/c3ccc(OS(=O)(=O)c4ccccc4)cc3)S2)CC1 | 0 | -
CCC1CCCCN1C(=O)COc1c(Br)cc(Br)c2cccnc12 (stereo not drawn) | -7.8 | 0
CCOC(=O)/C(=C\c1ccccc1)C(=O)c1cc(C(C)=O)c(Nc2ccccc2)s1 | -8.1 | 0
C=C(C)Cn1c(SCC#N)nc2ccccc2c1=O | 0 | 0
CCN(CC)C(=O)c1cc2c(=O)oc3ccccc3c2s1 | -6.9 | 0
C=C(C)c1cccc(C(C)(C)NC(=O)Nc2nncs2)c1 | 0 | -
COc1ccc(OCC(=O)Nc2cc(NC(=O)c3ccco3)ccc2OC)cc1 | 0 | 0
Cc1cc(-c2nnc(CCC(=O)N3CCN(Cc4cccc(F)c4)CC3)o2)c(C)o1 | 0 | -
C/C=C/C(=O)Nc1cccc(C(F)(F)F)c1 | 0 | 0
CC1(C)Cc2c(C#N)c(NCC3CCCO3)nc(-c3ccco3)c2CO1 (stereo not drawn) | 0 | -
CC1(C)CC(N2CCN(CCO)CC2)=CC(=S)N1 | 0 | -
CCOc1ccccc1OCCCNCc1ccco1 | 0 | 0
N/C(=N\OC(=O)N1c2ccccc2Sc2ccccc21)c1ccccc1 | -6.5 | 0
COc1ccccc1-n1c(SCC(=O)Nc2ccc(Br)cc2)nc(O)cc1=O | 0 | 0
CC1Cc2ccccc2N1S(=O)(=O)c1cccc(C(=O)N2CC(=O)Nc3ccccc32)c1 (stereo not drawn) | 0 | -
Cc1[nH]n(-c2ncc(-c3ccccc3)s2)c(=O)c1C(c1ccc(Cl)cc1)C(C#N)C#N (stereo not drawn) | -7.2 | 0
Cc1ccc(C(=O)Nc2ccccc2C(=O)N2CC3(C)CC2CC(C)(C)C3)cc1 (stereo not drawn) | -6.1 | 0
Cc1ccccc1NC(=O)CSc1nnc(-c2ccoc2C)n1CCc1ccccc1 | -5.5 | 0
CC(Oc1ccc(F)cc1)C(=O)Nc1ccccc1N1CCCCC1 (stereo not drawn) | -7.7 | 0
CCN1CCN(c2ccc(S(=O)(=O)N3CCOCC3)cc2NC(=O)C(C)Oc2ccc(Cl)cc2)CC1 (stereo not drawn) | 0 | 0
COc1ccc([C@H]2[C@H](C(=O)C(C)(C)C)N3N=Cc4ccccc4C3[C@]23N=C(c2ccccc2)OC3=O)cc1 (stereo partly drawn) | -9.5 | 0
CCOC(=O)c1ccc(NC(c2ccc(N(C)C)cc2)P(=O)(OC(C)C)OC(C)C)cc1 (stereo not drawn) | -6.5 | 0
CCC/C=C(\CCC)C(NC(=O)c1ccc(C(=O)OC)cc1)c1ccc(C(=O)OC)cc1 (stereo not drawn) | -7.2 | 0
CC(C)(C)OC(=O)N1CCCN(C(=O)Nc2ccc(C(F)(F)F)cc2)CC1 | 0 | 0
Cc1cc(Nc2ccccc2)nc(NCc2ccccc2)n1 | -6.2 | 0
SMILES | KCNQ2 inh | KCNQ2 pot
CC1CN(c2nc(Nc3ccccc3F)nc(N)c2[N+](=O)[O-])CC(C)O1 (stereo not drawn) | 0 | 0
Fc1ccc(-c2cc(C(F)(F)F)nc(-n3cccn3)n2)cc1 | 0 | -
CC1CN(C(=O)N2c3ccccc3Sc3ccccc32)CC(C)O1 (stereo not drawn) | -6.23 | 0
CN1CCc2c(sc(NC(=O)c3ccc4ccccc4c3)c2C(N)=O)C1 | 0 | -
Oc1ccc(N=Nc2ccccc2-c2nn[nH]n2)c(O)c1 | 0 | 0
COc1cc2c(cc1NC(=O)/C=C/c1ccc([N+](=O)[O-])cc1)oc1ccccc12 | 0 | 5.6
CC1(NC(=S)N(CCO)CCO)CCS(=O)(=O)C1 (stereo not drawn) | 0 | 0
CC(=O)Nc1ccc(S(=O)(=O)N(Cc2ccccc2)c2ccccn2)cc1 | 0 | -
CCOc1ccc2nc(/N=C/c3c(C)[nH]n(-c4ccccc4)c3=O)sc2c1 | 0 | 20.2
Clc1cccc(N/N=C(\Cc2nc3ccccc3[nH]2)c2ccccc2)c1 | -6.3 | 0
O=S(=O)(NCc1ccc(Cl)cc1)c1cccc2cccnc12 | 0 | 0
O=C(Nc1cc(C(F)(F)F)ccc1Cl)C(Sc1ccccn1)c1ccccc1 (stereo not drawn) | 0 | -
O=C(Cn1c(=O)oc2ccccc21)NCC1COc2ccccc2O1 (stereo not drawn) | 0 | 0
CCCCN(CC)C(=O)c1cccc(Cl)c1 | 0 | 0
C=C1CCN([C@@H](Cc2ccccc2)C(=O)NCc2ccc(Cl)cc2)S(=O)(=O)c2ccccc21 | -6 | 0
Cc1cc(Cn2ccnc2)c(C)c([N+](=O)[O-])c1Cn1ccnc1 | 0 | 0
CCOC(=O)CSc1nnc(Cc2ccccc2)n1-c1cccc(Cl)c1 | 0 | -
Cn1c2ccccc2c(=O)c2c(=O)n(C3CCCCC3)c(-c3ccco3)nc21 | 0 | 6.65
